Rab9 promoter act = Rab9 promoter activation. Huh7 Rab9 promoter-luciferase reporter, luminescence, 24 h. Potency, µM (titrated, usually from 9.22 µM), hits mostly activators. hit rate 2.8% among 320,000. AID 485297; note: nearly all actives have a fitted effect of over 60% in size
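Quantitative HTS format; Huh7 Rab9-luciferase reporter cells (1500/well) receive compound 2 h post-plating, incubate 24 h at 37 °C, then get luciferase reagent for 10 min before luminescence reading.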
SMN2 splice enh = enhancers of SMN2 splice variant expression | HEK293 SMN2-luciferase splicing reporter, luminescence, 30-36 h | Potency, µM (doses to about 46.1 µM), most hits filed as activators | hit rate 2.8% among 210,000; note: nearly all actives have a fitted effect of over 55% in size
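qHTS luciferase splicing reporter: luminescence rises when SMN2 exon 7 is included in transfected HEK293 cells. Compound exposure lasted 30-36 h at 37C, with 4.5 mM final sodium butyrate as control, followed by a ONE-Glo read.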
ELG1 genotox = inducers of genotoxicity in HEK293T ELG1-luciferase cells; HEK293T ELG1-luciferase reporter, luminescence, 16 h; Potency, µM (series often up to 46 µM), usual class: activators; hit rate 1.3% among 330,000; AID 504466; note: nearly all actives have a fitted effect of over 60% in size
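DMSO vehicle served as control against compound-treated ELG1-luciferase HEK293T cells; exposure lasted 16 hr at 37 °C and 5% CO2, followed by ONE-Glo luminescence detection after 30 min.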
KinaseGlo FLuc = Kinase-Glo luciferase inhibition (counter-screen); Q27757; Kinase-Glo luciferase, ATP luminescence, 8 min; Potency, µM (doses to about 38.3 µM), usual class: inhibitors; hit rate 0.28% among 200,000; AID 1379; note: nearly all actives have a fitted effect of over 60% in size
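Substrate mix (final 50 mM imidazole pH 7.2, 50 mM KCl, 7 mM MgCl2, 10 uM ATP, 0.01% Tween 20, 0.05% BSA) plus pin-tool compound, then Kinase-Glo detection mix; 8 min ambient, luminescence read.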
FLuc counter = firefly luciferase modulation, counter-screen for miR-21 project. purified FLuc, Km substrates, luminescence inhibition. P08659. hit rate 6.9% among 360,000. Potency, µM (doses to about 57.5 µM), hits mostly inhibitors; note: nearly all actives have a fitted effect of over 55% in size
Target sequence (P08659 whole entry, looked up): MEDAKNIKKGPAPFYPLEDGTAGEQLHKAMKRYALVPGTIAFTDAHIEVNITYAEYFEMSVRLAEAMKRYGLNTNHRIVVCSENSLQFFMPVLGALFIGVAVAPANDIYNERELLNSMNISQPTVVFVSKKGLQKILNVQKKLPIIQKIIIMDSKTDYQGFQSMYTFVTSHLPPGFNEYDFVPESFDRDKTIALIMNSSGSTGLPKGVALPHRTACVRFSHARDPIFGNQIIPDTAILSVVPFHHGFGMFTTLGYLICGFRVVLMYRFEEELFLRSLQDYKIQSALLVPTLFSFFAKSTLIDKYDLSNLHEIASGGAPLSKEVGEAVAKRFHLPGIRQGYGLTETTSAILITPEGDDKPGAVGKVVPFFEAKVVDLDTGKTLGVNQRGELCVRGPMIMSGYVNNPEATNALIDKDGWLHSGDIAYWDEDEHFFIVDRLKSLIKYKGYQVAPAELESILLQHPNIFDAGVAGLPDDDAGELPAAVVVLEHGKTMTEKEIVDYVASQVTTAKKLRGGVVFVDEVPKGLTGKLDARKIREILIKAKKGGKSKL
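Biochemical qHTS of compounds, final roughly 60 µM downward over six points, against 10 nM purified firefly luciferase using Km concentrations of substrates (10 uM D-luciferin, 10 uM ATP) in Tris acetate pH 7.5 buffer; luminescence output.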
NPC1 promoter act = activates the NPC1 promoter; Huh7 NPC1 promoter luciferase reporter, 24 h; Potency, µM (titrated, usually from 9.22 µM), usual class: activators; hit rate 2.4% among 320,000; AID 485313; note: nearly all actives have a fitted effect of over 60% in size
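Luminescence from an NPC1 promoter-driven luciferase reporter in stably transfected Huh7 cells was measured after 24 h compound treatment at 37 °C, followed by 10 min ambient incubation with luciferase detection reagent.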
Numbers stand for hits; . = inactive; ? = inconclusive; / = no result given; [ ] = remark or other dose. Compounds with a hit are over-represented: about 7.4% of the library has one in this group of screens. Calls come from the whole dose curve; as a rule, active = well fitted curve in the direction sought with a large enough effect; inconclusive = small, poorly fitted or top-dose-only effect, or another doubt; inactive = no such curve, though single readings can be large; an effect the other way counts as inactive or inconclusive.

SMILES	Rab9 promoter act	SMN2 splice enh	ELG1 genotox	KinaseGlo FLuc	FLuc counter	NPC1 promoter act
Cn1c(SCC(=O)c2ccccc2)nnc1-c1ccccn1	3.55µM	/	?	/	16.9µM	?
O=NN(Cc1ccc(Cl)cc1)[C@@H](C(=O)O)c1ccccc1	/	.[9.22 µM]	/	.[7.66 µM]	/	/
CCOc1cc(NC(=S)NCC2CCCO2)c(OCC)cc1NC(=O)c1ccc(F)cc1 (stereo unspecified)	.	/	.	.	26.9µM	.
c1ccc(-n2cnc3cc(NCc4ccccn4)ccc32)cc1	?	/	?	.	15µM	?
CCOc1ccc2nc(NC(=O)CSCC(=O)Nc3cc(C)on3)sc2c1	3.2µM	/	?	/	?	?
C[C@@H](CO)NC(=O)c1ccc2c3n(nc2c1)-c1ccc(Cl)cc1CO3	2.8µM	/	7.3µM	/	3µM	1.4µM
O=C(CCC(=O)c1cccs1)OCC(=O)c1ccccc1	/	/	.	/	/	/
O=C(O/N=C1/CCCc2occc21)c1ccccc1	.	.	.	?	2.13µM	.
CCCc1cc2c(=O)c(-c3ccccn3)c(C)oc2cc1O	.	.	.	.	?	.
COc1cc(NCC[C@@H]2CCCCN2)c2ncccc2c1	/	.[9.22 µM]	/	.[7.66 µM]	/	/
COc1ccc(/C=C2\COc3ccccc3C2=O)c(OC)c1	.	/	?	/	4.78µM	.
Cc1sc(NC(=O)/C=C/c2ccc3c(c2)OCO3)nc1-c1ccccc1	.	.	.	.	9.5µM	.
O=C1C(=O)N(C2CCN(C(=O)c3ccccc3F)CC2)CCN1Cc1ccc(F)cc1	/	/	/	/	.	/
Cc1ccc2c(Cl)c(C(=O)N/N=C/c3cccn3C)sc2c1	?	13µM	?	.	?	.
COc1ccc(Nc2oc(-c3ccccc3)nc2C#N)cc1	1.6µM	?	?	.	?	1.8µM
O=C(Cn1nc(C(=O)O)c2ccccc2c1=O)c1c[nH]c2ccccc12	.	/	.	/	15µM	.
O=C1c2ccccc2-c2n[nH]c3cccc1c23	.	.	/	.	/	?
CCN(CC)S(=O)(=O)c1ccc2oc(Nc3ccc(OC)cc3OC)nc2c1	.	/	.	/	.	.
Cc1ccc2c(c1C)NC(=O)CC2c1ccc(Cl)cc1Cl (stereo unspecified)	/	.	/	/	.	/
CCOC(=O)c1sc(N)c(C(=O)Nc2ccc(C)cc2C)c1C	/	/	/	.	/	/
CCN1CCN(C(=O)c2ccc(-c3nc4ccccc4s3)s2)CC1	2.2µM	11µM	.	.	?	?
Cc1ccc(S(=O)(=O)Nc2nc(-c3ccccc3)cs2)cc1	.	/	.	/	.	.
O=C(Nc1ccc(Br)cc1)Nc1ccccc1F	2.8µM	/	?	.	4.8µM	1.6µM
O=Cc1c(OCc2ccccc2)ccc2ccccc12	?	14µM	?	.	12µM	?
CC(C)(C)c1ccc(NC(=O)COC(=O)C2CCCC2)cc1	.	/	.	/	10.7µM	.
SMILES	Rab9 promoter act	SMN2 splice enh	ELG1 genotox	KinaseGlo FLuc	FLuc counter	NPC1 promoter act
Cc1ccc(-n2ccn(CC(=O)c3ccc(F)cc3)c(=O)c2=O)cc1C	/	/	/	/	.	/
CC(=O)Nc1ccccc1-c1nc2ccccc2n(CC(=O)c2ccc(Br)cc2)c1=O	/	/	/	/	.	/
Cn1c(=O)c2c(nc(NCCc3ccccc3)n2Cc2cccc(Br)c2)n(C)c1=O	/	.	/	/	.	/
Cc1ccc(NC(=S)Nc2ccccn2)c(C)c1	2.82µM	/	?	/	8.49µM	?
C=CCNS(=O)(=O)c1ncnc2nc[nH]c12	/	.[9.22 µM]	/	.[7.66 µM]	/	/
FC(F)(F)c1cccc(-c2nc3nc(Cl)c(Cl)nc3[nH]2)c1	?	.[9.22 µM]	.	.[7.66 µM]	4.26µM	?
O=C(Cc1ccc(F)cc1)Nc1nnc(SCC(=O)NC2CCCC2)s1	.	.	?	.	.	.
CCC1C/C(=C/c2ccco2)C(=O)/C(=C/c2ccco2)C1 (stereo unspecified)	.	.	.	.	.	.
O=c1[nH][nH]c(=S)c(=O)[nH]1	/	.[9.22 µM]	/	.[7.66 µM]	/	/
CCOC(=O)Cc1csc(NC(=O)c2ccc(NC(C)=O)cc2)n1	.	.	.	.	?	.
CC(=Nc1ccc(O)cc1)c1sc2ccccc2c1O	1.1µM	10µM	4.6µM	.	2.4µM	1.8µM
O=C(COC(=O)C1CC2C=CC1C2)Nc1ccccc1F (stereo unspecified)	?	.	?	.	?	.
CCc1cccc(NC(=O)CCc2c(C)nc3c(-c4ccccc4)c(C)nn3c2C)c1	/	.	/	/	?	/

Compound activity deposited in PubChem by National Center for Advancing Translational Sciences (NCATS).
